Bioassay records: PubChem, National Center for Advancing Translational Sciences (NCATS)
Only some compounds are listed: those with a hit (about 12% of all), similar ones and a draw of the others.
HP1b chromo inh – HTS for Inhibitors of HP1-beta Chromodomain Interactions with Methylated Histone Tails | Chromobox protein homolog 1 (Homo sapiens), P83916 | AlphaScreen HP1-beta / biotin-H3K9me3 peptide binding | Potency, µM (series often up to 114 µM), for the others: at the highest dose activity change, negative = inhibition, most hits filed as inhibitors | AID 540317, 2011 | 390,000 tested, 0.56% active; further: nearly all actives have a fitted effect of over 70% in size
Target sequence (P83916 whole entry, looked up): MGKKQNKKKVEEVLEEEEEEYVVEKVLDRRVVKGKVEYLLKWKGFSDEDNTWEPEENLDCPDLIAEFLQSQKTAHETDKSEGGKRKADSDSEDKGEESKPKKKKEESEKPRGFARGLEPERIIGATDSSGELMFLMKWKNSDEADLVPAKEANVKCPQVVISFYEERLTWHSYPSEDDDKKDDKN
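AlphaScreen: HP1-beta (50 nM) preformed 30 min with biotin-H3(1-18)K9me3 peptide (50 nM) in PBS pH 7.4, 0.01% Tween-20. Compound added for 30 min at RT, then streptavidin donor/nickel chelate acceptor beads (10 ug/mL) for 30 min.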
Sfp inh – qHTS Assay for Inhibitors of Bacillus subtilis Sfp phosphopantetheinyl transferase (PPTase) | Potency, µM, without a hit: largest response in the series, negative = inhibition, most hits filed as inhibitors | 310,000 tested, 3.5% active | Biochemical Sfp PPTase activity, qHTS | 4'-phosphopantetheinyl transferase ffp (Bacillus subtilis), Q9F4F7;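 further: the enzyme is Sfp with the accession as filed and its product quenches rhodamine fluorescence; 0% = enzyme reaction without inhibitor and -100% = no enzyme wells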
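Reaction rates are the 30-min fluorescence difference (ex 525, em 598 nm) in wells containing 15 nM Sfp, 5 uM rhodamine-CoA and 12.5 uM BHQ-2-YbbR at pH 7.6 with 10 mM MgCl2.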
BAZ2B inh – qHTS Assay for Inhibitors of BAZ2B; AlphaScreen BAZ2B-H3K14Ac peptide displacement; 360,000 tested, 4.4% active; Bromodomain adjacent to zinc finger domain protein 2B (Homo sapiens), Q9UIF8; AID 504333, 2011; Potency, µM (series often up to 114 µM), inactives show at the top dose activity change, negative = inhibition, actives largely listed as inhibitors; further: on the % scale 0 is the no-effect control and ±100 the full control effect; nearly all actives have a fitted effect of over 60% in size
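AlphaScreen displacement: compounds (up to 110uM) incubated 30 min at room temperature with a preformed 50 nM BAZ2B/50 nM biotinylated H3K14Ac peptide complex in PBS pH 7.4 with Tween-20. Donor and acceptor beads at 10 ug/mL final added, 20 min light-protected before reading.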
G9a inh – qHTS Assay for Inhibitors of Histone Lysine Methyltransferase G9a | G9a H3K9 monomethylation, AlphaScreen, 2 h | Histone-lysine N-methyltransferase EHMT2 (Homo sapiens), Q96KQ7 | 350,000 tested, 8.8% active | Potency, µM (titrated, usually from 102 µM), inactives show at the highest dose activity, negative = inhibition, most hits filed as inhibitors; further: on the % scale 0 is the no-effect control and ±100 the full control effect; nearly all actives have a fitted effect of over 75% in size
Target sequence (Q96KQ7 913-1193 limits assumed): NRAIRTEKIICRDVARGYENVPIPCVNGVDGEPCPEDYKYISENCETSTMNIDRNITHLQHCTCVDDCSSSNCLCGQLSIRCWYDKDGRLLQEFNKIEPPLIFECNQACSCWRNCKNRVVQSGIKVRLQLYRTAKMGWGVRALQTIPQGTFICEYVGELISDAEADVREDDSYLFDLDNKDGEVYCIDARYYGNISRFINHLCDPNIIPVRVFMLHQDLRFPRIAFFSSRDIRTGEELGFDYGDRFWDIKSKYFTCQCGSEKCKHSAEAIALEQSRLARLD
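Enzyme 20 nM + cpd, 15 min RT; add b-H3K9 pep 500 nM / SAM 20 uM; 2 h RT; anti-H3K9me1 Ab 0.5 ug/mL + SA donor / anti-rabbit acceptor beads 20 ug/mL each, 10 min; AlphaScreen read.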
JMJD2A Tudor inh – qHTS Assay for Inhibitors of JMJD2A-Tudor Domain | Lysine-specific demethylase 4A (Homo sapiens), O75164 | AlphaScreen JMJD2A-Tudor / H3K4me3 peptide binding | Potency, µM (titrated, usually from 114 µM), without a hit: at the top dose activity change, negative = inhibition, usual class: inhibitors | 390,000 tested, 4.4% active; further: on the % scale 0 is the no-effect control and ±100 the full control effect; nearly all actives have a fitted effect of over 50% in size
* hit, by the source's call; ? = inconclusive; . = not tested or not shown; ! = a repeat was not active; [ ] = remark or other dose. The call rests on the fitted dose curve; in most records, active means well fitted curve in the direction sought with a large enough effect; inconclusive means small, poorly fitted or top-dose-only effect, or another doubt; inactive means no such curve, though single readings can be large; an effect the other way counts as inactive or inconclusive. Potency means the concentration at half of the fitted maximal effect.

SMILES	HP1b chromo inh	Sfp inh	BAZ2B inh	G9a inh	JMJD2A Tudor inh
COc1cccc(OC)c1C(=O)NCCc1sc(-c2cccc(F)c2)nc1C	23.1%[57 µM]	.	2.1%	3.8%[59 µM]	-6.1%
O=C(COc1ccccc1)Nc1ccc(S(=O)(=O)N2CCCCCC2)cc1	15.0%	17.5%	3.0%	-5.4%[12.7 µM]	-3.8%
CN(C)S(=O)(=O)c1cccc(-c2nnc(SCC(=O)NCCCCCC(=O)O)n2-c2ccc(F)cc2)c1	46.8%	12.5%	-7.1%	15.8µM*	?
Cn1cccc1/C=N/n1c(-c2ccccc2)n[nH]c1=S	?	1.5%	?	2.1%[0.501 µM]	3.55µM*
O=C1Nc2ccccc2C12OC1CCCCC1O2 (centres undefined)	20.3%	-8.6%	-3.0%	-19.1%[2.33 µM]	-13.1%
O=C(COC(=O)/C=C/c1ccccc1Cl)NCc1ccco1	3.8%	13.9%	50.1µM*	?	-27.8%
CCOc1ccc(CN2CCc3nc(N4CCN(c5ccccn5)CC4)ncc3C2)cc1OC	17.0%	.	79.4µM*	?	89.1µM*
O=C(Oc1ccc(Br)cc1C(=S)N1CCCC1)c1ccccc1F	-17.1%	44.7µM*	-7.8%	8.91µM*	-11.7%
Cc1ccccc1N1CC(C(=O)Nc2nnc(SCCN3CCOCC3)s2)CC1=O (centres undefined)	35.6%	-12.8%	-28.8%	15.8µM*	-28.2%
Cc1cc2nnc(SC3CCOC3=O)n2c2ccccc12 (centres undefined)	14.7%	13.4%	6.5%	10µM*	10µM*
COc1ccc(NC(=O)CN(C)CC(=O)N2CC(=O)Nc3ccccc32)cc1	16.4%	.	.	.	-19.2%
CCOc1ccc(C(=O)COC(=O)Cc2n[nH]c(=O)c3ccccc23)cc1	20.9%	.	9.1%	-37.1%	-1.7%
O=C(O)C1CCCN1S(=O)(=O)c1cccc2nsnc12 (centres undefined)	32.0%	16.8%	-1.3%	-4.4%	-6.8%
CCOc1cc(/C=C(/C#N)C(=O)Nc2ccc(O)cc2)cc(Br)c1O	-13.1%	-10.2%	-37.5%	50.1µM*	-27.0%
CC1(C)CC(=O)c2cc(OCC(=O)NCCN3CCCc4ccccc43)ccc2O1	23.1%	-4.1%	-30.1%	-7.7%[12.7 µM]	-5.2%
C=CCNC(=S)NNC(=O)C(CCCC)CC(O)COCC(C)C (centres undefined)	29.6%	9.2%	10.0%	.	-10.3%
O=C1N(c2ccccc2)C(c2ccccc2)C12CCCCC2 (centres undefined)	88.0%	.	.	.	30.1%
COc1ccc(-c2nn3c(-c4ccc(F)cc4)nnc3s2)cc1	-4.8%	-9.4%	-13.9%	44.7µM*	-7.9%[57.1 µM]
CC(C)Cn1c(CCC(N)=O)nnc1SC(C)C(=O)Nc1ccc2c(c1)OCO2 (centres undefined)	23.2%	.	8.0%	2.9%[12.7 µM]	-13.8%
CCOc1cc(/C=C2\SC(=O)N(CC(=O)Nc3ccccc3F)C2=O)cc([N+](=O)[O-])c1O	35.5µM*	-15.7%	39.8µM*	15.8µM*	-19.5%[11.4 µM]
Cc1ccc(CN2CCC(n3nccc3NC(=O)C3CCOC3)CC2)cc1 (centres undefined)	33.6%	28.0%	0.1%	90.0%	-16.0%
COc1ccc(N2CC(C(=O)N[C@@H](C)C(=O)N[C@H](CO)c3ccccc3)CC2=O)cc1 (some centres undefined)	32.3%	6.0%	-24.7%	5.62µM*	-5.4%
COc1ccc(C2CC(=O)c3sc(NC(C)=O)nc3C2)cc1 (centres undefined)	-10.2%	-18.2%	-4.6%	39.8µM*	-21.5%
O=C(Cc1cccc(NC(=O)C2CCCN(C(=O)C3CCCCC3)C2)c1)Nc1ccc(C(=O)N2CCCCC2)cc1 (centres undefined)	51.0%	.	.	.	-9.4%
O=C(CNCc1ccc(Cl)cc1)Nc1ccc(C(=O)N2CCCCC2)cc1	44.7µM*	?	56.2µM*	7.08µM*	1.12µM*
Cc1cccc(C)c1NC(=O)CSc1nnc(NC(=O)CN2CCOCC2)s1	11.2%	-17.1%	?	7.3%[0.0925 µM]	89.1µM*
CC(=O)Nc1cc(C(=O)NCc2ccccc2Cl)ccc1Sc1ccc(F)cc1	37.6%	.	2.3%	8.3%[59 µM]	-17.7%
COc1cc(NC(=S)N2CCN(S(=O)(=O)c3ccc(C)cc3)CC2)cc(OC)c1	19.7%	20.7%	-24.3%	?	-2.8%
